# Screening data deposited in PubChem BioAssay by several laboratories.
# KCC2 mod: modulators of human KCC2 chloride dependent transport. Q9H2X9. B-score of Tl+ flux slope (higher = more flux/activation; lower = inhibition) at 10 µM. KCC2 cells, thallium flux FluoZin-2 fluorescence. hit rate 2.2% among 190,000;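 active means thallium flux slope and its plate-corrected score both differing from the plate sample mean at a set confidence after two filtering rounds, in either direction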;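 further: slope of fluorescence scaled to starting intensity during 10 to 20 s after thallium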
# EP2 antag: blocks the human prostaglandin E2 receptor EP2 | P43116 | C6 glioma cells expressing human EP2, cAMP TR-FRET; cells stimulated with saturating PGE2 | inhibition, % at 25 µM | hit rate 0.52% among 260,000;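 active means percent inhibition above 40 after rounding to a whole number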;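 further: rat C6 glioma host cells with rolipram phosphodiesterase inhibitor present; the protocol text gives 20 µM as final concentration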
# EP2 mod: modulators of human EP2 prostaglandin E2 receptor | induction, % at 25 µM | P43116 | hit rate 0.83% among 260,000 | AID 940 | EP2-expressing cells, cAMP HTRF FRET, PGE2 co-stimulation;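 active means compounds whose cAMP rise, as percent of the full-agonist control response, exceeds 60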;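 further: rat C6 glioma line stably carrying human EP2 under a CMV promoter; the protocol text gives 20 µM as final concentration; 100% = response of wells given 1 µM PGE2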
# S1P3 antag: blocks the human S1P3 receptor; Q99500; inhibition, % at 4.98 µM; AID 485; hit rate 0.27% among 170,000; CHO S1P3 NFAT-BLA reporter, FRET fluorescence, antagonist mode;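 active means inhibition above the plate cutoff, the mean inhibition of test wells on that plate plus 3 SD, cut at about 28% in these data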;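 further: cells challenged with S1P at its EC80 of 0.8 µM; blue over green emission ratio from cleaved BLA substrate after 4 h stimulation; 0% = S1P-stimulated wells and 100% = unstimulated DMSO-only wells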
# Target sequence (Q99500 whole entry, looked up): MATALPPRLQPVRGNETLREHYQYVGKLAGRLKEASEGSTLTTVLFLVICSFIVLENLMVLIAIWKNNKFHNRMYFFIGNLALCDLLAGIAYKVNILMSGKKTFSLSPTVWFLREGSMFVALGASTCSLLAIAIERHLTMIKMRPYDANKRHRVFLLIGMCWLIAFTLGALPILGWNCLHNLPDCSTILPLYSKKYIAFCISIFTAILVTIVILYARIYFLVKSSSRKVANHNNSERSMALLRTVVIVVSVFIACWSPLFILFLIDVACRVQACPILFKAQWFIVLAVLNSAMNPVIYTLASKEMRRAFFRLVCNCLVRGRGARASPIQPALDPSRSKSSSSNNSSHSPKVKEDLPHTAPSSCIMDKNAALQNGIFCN
# EP2 cAMP induct: human EP2 receptor cAMP induction, negative in counter-screens; hit rate 47% among 1,300; AID 1080; calls only at 20 µM (by protocol); C6 glioma EP2 cells, cAMP HTRF induction; plus low (about EC15) PGE2 agonist; shares compounds with EP2 mod;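 active means cAMP induction above 50% in the main assay while under 30% in all four parallel counter assays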;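 further: rat C6 glioma cells stably expressing human EP2 receptor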
# An asterisk follows results filed as active; i = inactive; · = not tested or not shown; + = active, no number. Only some compounds are listed: those with a hit (about 3.1% of all), similar ones and a draw of the others.
SMILES,KCC2 mod,EP2 antag,EP2 mod,S1P3 antag,EP2 cAMP induct
COc1cc(C2C(C#N)=C(N)Oc3n[nH]c(C(C)(C)C)c32)ccc1OC(C)=O (configuration not stated),·,7,-9,·,·
CCn1c(SCC(=O)Nc2ccc(NC(C)=O)cc2)nnc1-c1cccnc1,·,10,8,·,·
CN(c1ccccc1)C1CCCCC1NS(=O)(=O)c1ccc(Cl)cc1 (configuration not stated),1,6,66*,0,+
COc1ccc(C2(O)CCN(CC(=O)Nc3nnc(C)s3)CC2)cc1,·,·,16,·,·
CCC1(C)Cc2ccccc2-c2nc3n(c(=O)c21)CC(C(=O)O)S3 (configuration not stated),0.47,16,3,-38,·
Cc1ccc2[nH]c(=O)c(CN(Cc3ccco3)C(=O)CN(C)C3CCCCC3)cc2c1,·,22,-5,·,·
COC(=O)c1sccc1NC(=O)c1cc2c(s1)CCCC2,0.51,·,54,16,i
Cc1ccc2nc(N3CCC(C(=O)O)CC3)nc(-c3ccccc3)c2c1,-2.4,13,91*,10,i
CCOc1ccc2nc(SC3CC(=O)N(c4ccccc4)C3=O)sc2c1 (configuration not stated),1.2,2,-34,·,·
Cc1noc(C)c1COC(=O)C(c1ccccc1)c1ccccc1,-0.93,5,75*,-5,i
Cc1c(C(=O)NCc2noc(-c3ccccc3)n2)[nH]c2c(Cl)cccc12,·,9,-78,·,·
O=C(COC(=O)c1ccc(S(=O)(=O)N2CCCC2)cc1)Nc1ccc(F)cc1F,-1.2,4,87*,-10,i
CC(Sc1nnc(-c2cccs2)n1Cc1ccccc1)C(=O)NCc1ccc2c(c1)OCO2 (configuration not stated),-0.22,2,70*,·,i
CCn1c(-c2csc3c2CCCC3)n[nH]c1=S,2,4,6,-4,·
CCCn1c(SCC(=O)Nc2sc(C)c(C)c2C(=O)OCC)nc2c1c(=O)n(C)c(=O)n2C,1.6,11,52,-28,i
COC(=O)c1ccc(S(=O)(=O)N(Cc2cc3ccc(C)cc3[nH]c2=O)CC2CCCO2)cc1 (configuration not stated),·,8,-18,·,·
CC(C)OC(=O)c1c(NC(=O)c2cccs2)sc2c1CCCC2,0.58,6,54,14,+
Oc1ccc(/C=N/N2CCN(C3c4ccccc4-c4ccccc43)CC2)c(O)c1,0.88,6,66*,-7,i
O=C1C2C(c3ccccc3)C=CC(c3ccccc3)C2C(=O)N1c1ccncc1 (configuration not stated),-0.36,1,65*,·,i
Cc1cccc(NC(=O)CSc2nnc3n2C(C)(C)Cc2ccccc2-3)c1,·,0,-50,·,·
O=C(O)c1oc(C(=O)O)c(C(=O)O)c1C(=O)O,·,11,57,·,i
Cc1cccc(-c2csc(N)c2C(=O)OC(C)C)c1,·,9,96*,·,+
CC1Oc2ccccc2N(CC(=O)Nc2ccccc2-c2ccccc2)C1=O (configuration not stated),·,4,51,·,·
C/C(=N\NC(=O)CNc1cccc(C)c1)c1ccc(Br)s1,0.077,4,5,-8,·
CCN(CC)C(=O)CN(c1cc2c(cc1OC)oc1ccccc12)S(=O)(=O)c1ccc(C)cc1,-0.34,5,91*,·,i
SMILES,KCC2 mod,EP2 antag,EP2 mod,S1P3 antag,EP2 cAMP induct
COc1ccc2nc(SCC(=O)Nc3ccc(N4CCCC4)cc3)c(C#N)cc2c1,·,9,-25,·,·
COc1ccc(-c2nc3cnccn3c2NCC2CCCO2)cc1CO (configuration not stated),·,·,-51,·,·
CC(C)c1nnc(NC(=O)CCCOc2ccc(Cl)cc2Cl)s1,·,13,-21,·,·
Cc1ccc(C(=O)N(Cc2ccccc2)C(C)(C)C)cc1C,-1.3,8,45,-18,·
O=C(CSc1nc(Cc2ccccc2)nc2ccccc12)c1ccc2c(c1)OCCO2,0.45,5,66*,·,+
O=C(O)c1cccc(N2C(=O)c3ccc4c5c(ccc(c35)C2=O)C(=O)N(c2cccc(C(=O)O)c2)C4=O)c1,-0.015,2,28,10,·
C=CCc1cccc(/C=N/c2nc3ccccc3n2CC)c1O,·,2,84*,0,i
O=C(NCCC(c1ccccc1)c1ccco1)C1CCCN1 (configuration not stated),·,4,-47,·,·
CCC(c1nnnn1Cc1ccc(F)cc1)N(Cc1cc2ccc(C)cc2[nH]c1=O)C1CCCCC1 (configuration not stated),·,20,36,·,·
Cc1ccc(N=Nc2c(N)[nH]n3c(=O)c4c(nc23)CCCC4)cc1,·,·,81*,·,+
O=c1n(Cc2ccccc2F)c2ccccc2n1Cc1ccccc1F,-0.0079,18,77*,·,+
Cc1cc(C)c2cc(C#N)c(SCC(=O)NCc3ccco3)nc2c1,-0.38,·,9,-42,·
O=C(CSc1nnc(-c2ccc(Cl)cc2)n1Cc1ccco1)c1cccs1,·,14,70*,20,+
Cc1ccc(-c2csc(N/N=C/c3ccco3)n2)cc1,-4.2,4,-5,·,·
CCN(CC)c1ccc2cc(-c3nc4ccccc4[nH]3)c(=O)oc2c1,·,9,-1,31,·
O=C(NC(Nc1nc2ccc([N+](=O)[O-])cc2s1)(C(F)(F)F)C(F)(F)F)c1cccnc1,-0.36,6,-6,3,·
CC(Sc1ccc2ccccc2n1)C(=O)O (configuration not stated),0.18,·,97*,·,i
CCOC(=O)CC(=O)CSc1nc(-c2ccc3c(c2)OCO3)cc(C(F)(F)F)c1C#N,0.061,7,68*,·,i
CC(Sc1cnc2ccccc2n1)C(=O)O (configuration not stated),0.31,19,68*,·,i
COc1ccc(Cc2c3cc(OC)c(OC)cc3cc[n+]2CC(=O)c2ccccc2)cc1OC,·,5,30,·,·
Cc1cc(-c2cc(N)c(=O)n(CC(=O)Nc3ccccc3OC(F)F)n2)c(C)o1,·,14,-94,·,·
c1ccc(-c2nn3c(-c4ccccc4)nnc3s2)cc1,-0.12,3,74*,-2,+
Cc1ccccc1CSCC(=O)Nc1ccccc1-c1ccccc1,1.4,0,81*,1,+
CCOc1ccccc1C(=O)Nc1ccccc1-c1ccccc1,-0.79,6,78*,-12,+
O=C(c1ccc2c(c1)OCO2)N1CCC(c2ccc3c(c2)OCO3)CC1,·,·,-32,·,·
SMILES,KCC2 mod,EP2 antag,EP2 mod,S1P3 antag,EP2 cAMP induct
Cc1cccnc1N(C(=O)Nc1ccccc1)C1=NCC(C)(C)S1,-1.6,9,86*,-6,+
COC(=O)c1c(NC(=O)CSc2nnc(-c3cccnc3)n2Cc2ccco2)sc(C)c1C,-0.48,7,55,6,i
c1ccc(-c2nn3c(C4CCCCC4)nnc3s2)cc1,-0.8,3,73*,·,+
COCCCNc1nc2c(c(=O)[nH]c(=O)n2C)n1CCOC,·,14,17,·,·
COc1ccccc1C(CC(=O)c1ccccc1)CC(=O)c1ccccc1,0.28,5,67*,-18,+
Cc1cc(NS(=O)(=O)c2ccc(NC(=O)c3ccco3)cc2)no1,·,0,5,15,·
O=S(=O)(NCc1ccc2c(c1)OCO2)c1ccc(S(=O)(=O)N2CCCC2)cc1,·,7,-33,·,·
CC(=O)N1c2ccccc2C(C)CC12CCCCC2 (configuration not stated),-0.37,8,93*,10,+
